Laboratory results from PubChem BioAssay (NCI).
“And” between values parts separate entries of the source, which are not always exact repeats. Equal entries are not always repeated. This is part of a sample that, as a whole, favours compounds with a hit. Of some 83,000 tested, about 20% had one in any assay.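 Single-dose data. Exposure time 48 hours. Values below 10 considered active.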 The source made the active and inactive calls.

How the values were obtained:
Test in all cases: NCI-60 one-dose screen, 48 h (100 = growth as untreated, 0 = no growth, -100 = all killed)
T-47D breast = conditions: 10 µM unless noted
BT-549 breast = conditions: 10 µM unless noted
MDA-MB-435 melanoma = conditions: 10 µM unless noted
MCF7 breast = test system: MCF7 breast
HCT-116 colon = conditions: 10 µM unless noted
HCC-2998 colon = conditions: 10 µM unless noted
KM12 colon = conditions: 10 µM unless noted
SW-620 colon = conditions: 10 µM unless noted

Measured: growth

O=Nc1ccc(NO)c2ccccc12
inactive: T-47D breast 96.9% and 65.8% | BT-549 breast 83.3% and 87.8% | MCF7 breast; 10 µM unless noted 91.5% and 64.5% | HCT-116 colon 95% and 39.1% | HCC-2998 colon 120% and 108% | KM12 colon 104% and 76.4%
107% (inactive) and -57.8% (active): MDA-MB-435 melanoma

N#Cc1ccccc1-c1ccc(Cn2c(-c3cscn3)nc3c(Cl)cccc32)cc1
inactive: T-47D breast 56.3% | BT-549 breast 76.1% | MDA-MB-435 melanoma 90.1% | MCF7 breast; 10 µM unless noted 64.2% | HCT-116 colon 51.2% | HCC-2998 colon 93% | KM12 colon 77.1%

O=C(NCc1cccnc1)/C(=C\c1ccc(Br)cc1)S(=O)(=O)c1ccccc1
active: T-47D breast -64.6% | BT-549 breast -21.2% | MDA-MB-435 melanoma -14.9% | MCF7 breast; 10 µM unless noted -44.4% | HCT-116 colon -76% | HCC-2998 colon -76.5% | KM12 colon -48.1%

COC(=O)[C@H]1Cc2c([nH]c3ccccc23)[C@@H](c2cccs2)N1
inactive: T-47D breast 92.9% | BT-549 breast 102% | MDA-MB-435 melanoma 100% | MCF7 breast; 10 µM unless noted 103% | HCT-116 colon 104% | HCC-2998 colon 102% | KM12 colon 100%

COc1cc(CO)cc2cc3ccccc3nc12
inactive: T-47D breast 101% | BT-549 breast 102% | MDA-MB-435 melanoma 104% | MCF7 breast; 10 µM unless noted 79.9% | HCT-116 colon 98.5% | HCC-2998 colon 106% | KM12 colon 102%

CN(C)C(=O)c1cc2cnc(Nc3ccc(-c4csc5c(=S)cc(N6CCOCC6)oc45)cc3)nc2n1C1CCCC1
active: T-47D breast -3.44% | BT-549 breast 9.89% | MCF7 breast; 10 µM unless noted -5.27% | HCT-116 colon 2.89% | HCC-2998 colon 8.51% | KM12 colon 6.53%
inactive: MDA-MB-435 melanoma 17.3%

O=C1CCCCN1CCCCC#Cc1cccc(C#Cc2cccnc2)c1
inactive: T-47D breast 84.1% | BT-549 breast 265% | MDA-MB-435 melanoma 84.6% | MCF7 breast; 10 µM unless noted 101% | HCT-116 colon 141% and 39.7% | HCC-2998 colon 77.2% | KM12 colon 73.6%

COc1ccc(/C=C/C(=O)c2cc3c(N)c(C(=O)Nc4ccccc4)sc3nc2C)cc1
inactive: T-47D breast 46.7% | SW-620 colon 18% | HCC-2998 colon 11.7%
active: MDA-MB-435 melanoma -23.9% | MCF7 breast; 10 µM unless noted 7.19% | HCT-116 colon 8.12% | KM12 colon 6.61%

Cn1cc2c(=O)nc3c(-c4nc5ccccc5[nH]4)n[nH]n3c2n1
inactive: T-47D breast 67.6% | MDA-MB-435 melanoma 73.9% | SW-620 colon 97.2% | MCF7 breast; 10 µM unless noted 65.7% | HCT-116 colon 80.6% | HCC-2998 colon 84.8% | KM12 colon 73.9%

CCNC(=O)Oc1ccc(/C(=C(/C)Cc2ccc(OC)cc2)c2ccc(OCCN(CC)CC)cc2)cc1
inactive: T-47D breast 27.4% | MDA-MB-435 melanoma 40.5% | SW-620 colon 45.2% | MCF7 breast; 10 µM unless noted 18.3% | HCT-116 colon 30.9% | HCC-2998 colon 59.7% | KM12 colon 62.2%

Cc1ccc(S(=O)(=O)OC[C@@]2(C)CC[C@]3(C)CC[C@]4(C)C(=CC[C@@H]5[C@@]6(C)CCCNC(C)(C)[C@@H]6CC[C@]54C)[C@@H]3C2)cc1
active: T-47D breast -82.8% | MDA-MB-435 melanoma -89.9% | SW-620 colon -81.9% | MCF7 breast; 10 µM unless noted -61.6% | HCT-116 colon -80.6% | HCC-2998 colon -92.3% | KM12 colon -91.7%

COC(=O)c1nc(-c2ccc(C)cc2)oc1S(=O)(=O)c1ccc(Cl)cc1
inactive: T-47D breast 88.6% | MDA-MB-435 melanoma 107% | SW-620 colon 80% | MCF7 breast; 10 µM unless noted 89.8% | HCT-116 colon 77.7% | HCC-2998 colon 112% | KM12 colon 116%

COc1ccc2c(c1)oc1c(C)c3c(c(C)c12)C(=O)N(Nc1ccccc1)C3=O
inactive: T-47D breast 88.1% | MDA-MB-435 melanoma 104% | SW-620 colon 110% | MCF7 breast; 10 µM unless noted 94.7% | HCT-116 colon 96% | HCC-2998 colon 105% | KM12 colon 97.4%

O=C(/C=C\c1ccc(Cl)c(Cl)c1)c1ccccc1
inactive: T-47D breast 77.4% and 86.9% | MDA-MB-435 melanoma 70.5% and 100% | SW-620 colon 31.9% and 95.1% | MCF7 breast; 10 µM unless noted 18.8% and 28.2% | HCT-116 colon 22.7% and 62.1% | HCC-2998 colon 95.2% and 104% | KM12 colon 96.6%

CCN(C(=O)N1CCN(c2cc3c(cc2F)c(=O)c(C(=O)O)cn3C2CC2)CC1)c1nc(-c2ccccc2)cs1
inactive: T-47D breast 55.4% | MDA-MB-435 melanoma 27.3% | SW-620 colon 23.3% | MCF7 breast; 10 µM unless noted 14.9% | HCC-2998 colon 21% | KM12 colon 21.1%
active: HCT-116 colon 6.31%

CN1CCN(c2ccc(/C=C/C(=O)c3ccc(O)cc3)cc2)CC1
inactive: T-47D breast 83.6% | MDA-MB-435 melanoma 100% | SW-620 colon 99.5% | MCF7 breast; 10 µM unless noted 89.7% | HCT-116 colon 99.2% | HCC-2998 colon 102% | KM12 colon 101%

CC1(Cc2ccccc2)CC2=C(C(=O)O1)C(c1ccccc1)NC(=O)N2 (stereo unspecified)
inactive: T-47D breast 97% | MDA-MB-435 melanoma 99.4% | SW-620 colon 106% | MCF7 breast; 10 µM unless noted 105% | HCT-116 colon 86.9% | HCC-2998 colon 94.9% | KM12 colon 107%

O=C1/C(=C/c2cn(-c3ccccc3)nc2-c2ccccc2)SC(=S)N1c1ccccc1
inactive: T-47D breast 99.1% | MDA-MB-435 melanoma 98.3% | SW-620 colon 99.8% | MCF7 breast; 10 µM unless noted 93.8% | HCT-116 colon 102% | HCC-2998 colon 96.6% | KM12 colon 101%

COc1cc(-c2[nH]ncc2Nc2ccc(Cl)cc2)cc(OC)c1OC
inactive: T-47D breast 46.4% | MDA-MB-435 melanoma 55.5% | SW-620 colon 82.6% | MCF7 breast; 10 µM unless noted 41.9% | HCT-116 colon 58.4% | HCC-2998 colon 83.4% | KM12 colon 63.5%

COc1cc2cc(NCc3ccncc3)nc(C)c2cc1OC
inactive: T-47D breast 71.2% | MDA-MB-435 melanoma 106% | SW-620 colon 107% | MCF7 breast; 10 µM unless noted 93.4% | HCT-116 colon 93.1% | HCC-2998 colon 106% | KM12 colon 109%

BrC1=C(Br)C(Br)(Br)C(Br)=C1Br
inactive: T-47D breast 77.9% | MDA-MB-435 melanoma 75.6% | SW-620 colon 80.1% | MCF7 breast; 10 µM unless noted 50% | HCT-116 colon 65.1% | HCC-2998 colon 103% | KM12 colon 103%

NCCOCCOc1ccccc1
inactive: T-47D breast 101% | MDA-MB-435 melanoma 107% | SW-620 colon 102% | MCF7 breast; 10 µM unless noted 91.2% | HCT-116 colon 99.4% | HCC-2998 colon 94.2% | KM12 colon 105%

COC(=O)N/N=C/c1c[n+]([O-])c2ccccc2[n+]1[O-]
inactive: T-47D breast 20.4% | MDA-MB-435 melanoma 96.4% | SW-620 colon 103% | MCF7 breast; 10 µM unless noted 93.6% | HCT-116 colon 104% | HCC-2998 colon 104% | KM12 colon 103%

N#Cc1cc(-c2ccnc(Nc3ccc(NC(=O)CCl)cc3)n2)ccc1N1CCCC1
active: T-47D breast -68.2% | MDA-MB-435 melanoma -47.6% | SW-620 colon -36.9% | MCF7 breast; 10 µM unless noted -19.1% | HCT-116 colon -37.2% | HCC-2998 colon -79.5% | KM12 colon -11.6%

CC(C)(C)CC(N)=O
inactive: BT-549 breast 75.3% | MDA-MB-435 melanoma 109% | SW-620 colon 102% | MCF7 breast; 10 µM 85.9% | HCT-116 colon 93.6% | HCC-2998 colon 106% | KM12 colon 109%
85.2% (inactive) and 8.62% (active): MCF7 breast; 100 µM

C=C1C(=O)O[C@@H]2[C@H]3[C@H](COC(C)=O)[C@@H](OC(C)=O)C[C@H]3C(=C)[C@@H](O)C[C@@H]12
inactive: T-47D breast 90.5% | MDA-MB-435 melanoma 101% | SW-620 colon 84.4% | MCF7 breast; 10 µM unless noted 76.8% | HCT-116 colon 75.7% | HCC-2998 colon 109% | KM12 colon 99.8%

COc1ccc(C/C(C)=C(\c2ccc(O)cc2)c2ccc(OCCCN(C)C)cc2)cc1
inactive: T-47D breast 72.6% | MDA-MB-435 melanoma 101% | SW-620 colon 95.2% | MCF7 breast; 10 µM unless noted 41.1% | HCT-116 colon 80.8% | HCC-2998 colon 104% | KM12 colon 93%

Clc1ccc(/C=N\N2CCCCCC2)cc1
inactive: T-47D breast 108% and 97.4% | MDA-MB-435 melanoma 86.8% and 96.3% | SW-620 colon 101% and 110% | MCF7 breast; 10 µM unless noted 98.8% and 96.2% | HCT-116 colon 103% and 104% | HCC-2998 colon 97.4% | KM12 colon 107%

Nc1c(C(=O)Nc2ccncc2)sc2nc3c(cc12)CCCCCCCC3
active: T-47D breast -71.2% | MDA-MB-435 melanoma -89.9% | SW-620 colon -69.2% | MCF7 breast; 10 µM unless noted -83.4% | HCT-116 colon -76.3% | HCC-2998 colon -54.3% | KM12 colon -80.4%

Cn1cc(C2=C(c3cccc4ccccc34)C(=O)NC2=O)c2cc(Br)ccc21
inactive: T-47D breast 81.3% | MDA-MB-435 melanoma 95.7% | SW-620 colon 96.1% | MCF7 breast; 10 µM unless noted 84.3% | HCT-116 colon 71.3% | HCC-2998 colon 126% | KM12 colon 89.7%
